We go through six compounds from PubChem BioAssay (NCI).

About 79,000 compounds went through this panel and 15% of them were active in at least one assay; those are over-represented in the sample as a whole. Values without a mark were called inactive. Calls of active or inactive are those of the source. Rule as the data show it: active = growth inhibition above about 70%; inactive = the rest.

The nature of assay [1]: NCI Yeast Anticancer Drug Screen. Data for the rad50 strain (AID 155).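 Also: 0% = growth of vehicle-only cultures of the same strain.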 The conditions noted are these: S. cerevisiae rad50 strain growth inhibition, stronger effect = higher value. The method, boiled down:
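A DNA repair-deficient yeast mutant serves as the test organism; compound-induced growth inhibition is calculated against vehicle-treated cells.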

The nature of assay [2]: NCI Yeast Anticancer Drug Screen. Data for the mec2-1 strain (AID 157). To be noted: S. cerevisiae mec2-1 strain, stronger effect = higher value. The essentials:
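Vehicle-treated cultures served as reference for growth inhibition of compound-exposed mec2-1 yeast.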

Assay [3] in a line: NCI Yeast Anticancer Drug Screen. Data for the sgs1 mgt1 strain (AID 161).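 Also: 0% = growth of cultures given vehicle only.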 The conditions noted are these: S. cerevisiae sgs1 mgt1 strain, stronger effect = higher value. The essentials:
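Genetically altered yeast, compound exposure, growth inhibition relative to vehicle.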

The nature of assay [4]: NCI Yeast Anticancer Drug Screen. Data for the cln2 rad14 strain (AID 165).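 Also: 0% = growth equal to vehicle treated cultures.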 To be noted: S. cerevisiae cln2 rad14 strain, stronger effect = higher value. The method, boiled down: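 Each compound was tested on cln2 rad14 yeast. Inhibition of growth was calculated against vehicle-exposed controls.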
Assay [5] in a line: NCI Yeast Anticancer Drug Screen. Data for the bub3 strain (AID 167). To be noted: S. cerevisiae bub3 mutant strain, stronger effect = higher value. The method, boiled down: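 Inhibition values come from growth of compound-treated mutant yeast normalised to vehicle-treated controls.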
A short description of assay [6]: NCI Yeast Anticancer Drug Screen. Data for the mlh1 rad18 strain (AID 175). To be noted: S. cerevisiae mlh1 rad18 strain growth inhibition, stronger effect = higher value. The essentials:
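Vehicle-treated cultures served as the reference for growth inhibition in a yeast strain carrying DNA damage repair alterations exposed to each compound.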

Where [7] appears, read: at 5.0 µM (retest, dose inferred, filed as 0.5).
Where [8] appears, read: at 50.0 µM (retest, dose inferred, filed as 5.0).

On to `O=C(NCCCl)Nc1c2ccccc2nc2ccccc12`, for which the growth inhibition in assay [1] (setting [7]) is 15%; in assay [1] (setting [8]), 65%; in assay [1] (at 50.0 µM), 72% (active); in assay [2] (setting [7]), 8%; in assay [2] (setting [8]), 39%; in assay [2] (at 50.0 µM), 41%. In addition, the growth inhibition is 4% in assay [3] (setting [7]); 23% in assay [3] (setting [8]); 24.5% in assay [3] (at 50.0 µM); 16% in assay [4] (setting [7]); 23% in assay [4] (setting [8]); 31.4% in assay [4] (at 50.0 µM). The growth inhibition in assay [5] (setting [7]) was -1%; in assay [5] (setting [8]), 19%; in assay [5] (at 50.0 µM) it was 34.9%; in assay [6] (setting [7]), 9%; in assay [6] (setting [8]), 41%; in assay [6] (at 50.0 µM), 37%.
With `CC1=CC2OC3CC4OC(=O)/C=C/C=C/C(C(C)O)OCC(=O)C(C)CC(=O)OCC2(CC1)C4(C)C31CO1` (stereo not drawn), the growth inhibition in assay [1] (setting [7]) is 28%; in assay [1] (setting [8]), 98% (active); in assay [1] (at 50.0 µM) it was 90.8% (active); in assay [2] (setting [7]), 26%; in assay [2] (setting [8]), 99% (active); in assay [2] (at 50.0 µM), 94% (active). For the same compound, the growth inhibition in assay [3] (setting [7]) was 31%; in assay [3] (setting [8]) it was 98% (active); in assay [3] (at 50.0 µM) it was 91.8% (active); in assay [4] (setting [7]), 72% (active); in assay [4] (setting [8]), 99% (active); in assay [4] (at 50.0 µM), 91.3% (active). The growth inhibition is 60% in assay [5] (setting [7]); 99% (active) in assay [5] (setting [8]); 91.8% (active) in assay [5] (at 50.0 µM); 65% in assay [6] (setting [7]); 99% (active) in assay [6] (setting [8]); 91.3% (active) in assay [6] (at 50.0 µM).
On to `C=C1C(O)C2(O)OCC34C(CC5C(C)=CC(=O)C(O)C5(C)C23)OC(=O)C(OC(=O)C/C=C(\C)CCCCC)C14` (stereo not drawn), for which the growth inhibition in assay [1] (setting [7]) is 76% (active); in assay [1] (setting [8]) it was 98% (active); in assay [1] (at 50.0 µM), 92.3% (active); in assay [2] (setting [7]) it was 52%; in assay [2] (setting [8]) it was 98% (active); in assay [2] (at 50.0 µM), 93.3% (active). In addition, the growth inhibition in assay [3] (setting [7]) was 60%; in assay [3] (setting [8]), 98% (active); in assay [3] (at 50.0 µM), 93% (active); in assay [4] (setting [7]), 88% (active); in assay [4] (setting [8]), 98% (active); in assay [4] (at 50.0 µM), 91.7% (active). Besides, the growth inhibition in assay [5] (setting [7]) was 75% (active); in assay [5] (setting [8]) it was 99% (active); in assay [5] (at 50.0 µM), 91.2% (active); in assay [6] (setting [7]), 89% (active); in assay [6] (setting [8]), 98% (active); in assay [6] (at 50.0 µM), 92.2% (active).
As to `Oc1c(Cl)cc(Cl)cc1Br`, the growth inhibition in assay [1] (setting [7]) was -4%; in assay [1] (setting [8]), 83% (active); in assay [1] (at 50.0 µM), 90.2% (active); in assay [2] (setting [7]), 5%; in assay [2] (setting [8]), 96% (active); in assay [2] (at 50.0 µM) it was 97.4% (active). Also, the growth inhibition in assay [3] (setting [7]) is 3%; in assay [3] (setting [8]), 72% (active); in assay [3] (at 50.0 µM), 96.7% (active); in assay [4] (setting [7]), 0%; in assay [4] (setting [8]) it was 91% (active); in assay [4] (at 50.0 µM) it was 54.5%. For the same compound, the growth inhibition in assay [5] (setting [7]) was -7%; in assay [5] (setting [8]), 78% (active); in assay [5] (at 50.0 µM) it was 84.7% (active); in assay [6] (setting [7]), -2%; in assay [6] (setting [8]), 91% (active); in assay [6] (at 50.0 µM) it was 88.1% (active).
In the case of `O=C(O)CC/C(=N\Nc1ccccc1)C(=O)O`, the growth inhibition was 3% in assay [1] (setting [7]); 96% (active) in assay [1] (setting [8]); 97.2% (active) in assay [1] (at 50.0 µM); -2% in assay [2] (setting [7]); 90% (active) in assay [2] (setting [8]); 98% (active) in assay [2] (at 50.0 µM). Also, the growth inhibition in assay [3] (setting [7]) is -8%; in assay [3] (setting [8]), 84% (active); in assay [3] (at 50.0 µM), 97.4% (active); in assay [4] (setting [7]), 6%; in assay [4] (setting [8]), 98% (active); in assay [4] (at 50.0 µM) it was 97% (active). Moreover, the growth inhibition in assay [5] (setting [7]) was 1%; in assay [5] (setting [8]) it was 93% (active); in assay [5] (at 50.0 µM) it was 97.3% (active); in assay [6] (setting [7]), 5%; in assay [6] (setting [8]), 93% (active); in assay [6] (at 50.0 µM), 97% (active).
For the compound `CCCCN(CCO)CC(O)Cn1cnc2c(N)ncnc21` (stereo not drawn) (tested in a mixture with another compound), the growth inhibition in assay [1] (setting [7]) is -12%; in assay [1] (setting [8]) it was -5%; in assay [1] (at 50.0 µM) it was 21.9%; in assay [2] (setting [7]) it was -12%; in assay [2] (setting [8]) it was -8%; in assay [2] (at 50.0 µM), -5.45%. For the same compound, the growth inhibition is -18% in assay [3] (setting [7]); 0% in assay [3] (setting [8]); -3.9% in assay [3] (at 50.0 µM); -18% in assay [4] (setting [7]); -7% in assay [4] (setting [8]); 18.7% in assay [4] (at 50.0 µM). For the same compound, the growth inhibition in assay [5] (setting [7]) is 1%; in assay [5] (setting [8]), -8%; in assay [5] (at 50.0 µM) it was 3.2%; in assay [6] (setting [7]) it was 3%; in assay [6] (setting [8]), -4%; in assay [6] (at 50.0 µM) it was 25.9%.
